Experimental data published in paper PMC7862700, “An all-to-all approach to the identification of sequence-specific readers for epigenetic DNA modifications on cytosine”.

Tests used:
Assay in all cases: DAPPL (digital affinity profiling via proximity ligation, sequencing); 10 mM Tris-HCl pH 7.5, 50 mM NaCl, 1 mM DTT, 4% glycerol, room temperature, 30 min; GST-TFs on glutathione beads, 16-mer random dsDNA library, 0.1% formaldehyde crosslink after washing; high values mean tight binding
FLI1 = target: T1, FLI1 (Homo sapiens, UniProt Q01543 1-452); details: protein: recombinant; tags: N-terminal GST; dsDNA, one strand shown
T1 sequence: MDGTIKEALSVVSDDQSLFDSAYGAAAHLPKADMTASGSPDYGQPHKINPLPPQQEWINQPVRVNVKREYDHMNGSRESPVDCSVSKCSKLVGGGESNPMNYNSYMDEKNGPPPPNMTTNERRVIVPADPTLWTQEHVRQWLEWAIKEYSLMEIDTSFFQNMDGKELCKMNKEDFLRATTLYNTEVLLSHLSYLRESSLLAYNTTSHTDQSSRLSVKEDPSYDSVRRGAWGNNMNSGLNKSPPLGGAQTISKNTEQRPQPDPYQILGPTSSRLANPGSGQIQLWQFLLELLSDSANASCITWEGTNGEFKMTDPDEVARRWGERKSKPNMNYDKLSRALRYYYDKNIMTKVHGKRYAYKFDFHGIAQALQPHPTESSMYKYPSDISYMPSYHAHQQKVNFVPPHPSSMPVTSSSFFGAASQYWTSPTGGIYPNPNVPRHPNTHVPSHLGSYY
Outline: (§1)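 Sequencing on an Illumina NextSeq500 followed washing, crosslinking with 0.1% formaldehyde, proximity ligation (BsaI/T4 ligase, 1 h, 37 °C) and PCR amplification of pools that had been incubated for 30 min at room temperature with 200 nmole of a random double-stranded 16-mer DNA library in Tris/NaCl/DTT/glycerol buffer. Each pool held DNA-barcoded human transcription factors, expressed in yeast as GST fusions and captured on glutathione beads, plus a tag-only sample. Binding signal is a hexamer's read frequency for a factor divided by its frequency in the tag-only sample.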

ELK1 = target: T2, ELK1 (Homo sapiens, UniProt P19419 1-428); details: protein: recombinant; tags: N-terminal GST; dsDNA, one strand shown
T2 sequence: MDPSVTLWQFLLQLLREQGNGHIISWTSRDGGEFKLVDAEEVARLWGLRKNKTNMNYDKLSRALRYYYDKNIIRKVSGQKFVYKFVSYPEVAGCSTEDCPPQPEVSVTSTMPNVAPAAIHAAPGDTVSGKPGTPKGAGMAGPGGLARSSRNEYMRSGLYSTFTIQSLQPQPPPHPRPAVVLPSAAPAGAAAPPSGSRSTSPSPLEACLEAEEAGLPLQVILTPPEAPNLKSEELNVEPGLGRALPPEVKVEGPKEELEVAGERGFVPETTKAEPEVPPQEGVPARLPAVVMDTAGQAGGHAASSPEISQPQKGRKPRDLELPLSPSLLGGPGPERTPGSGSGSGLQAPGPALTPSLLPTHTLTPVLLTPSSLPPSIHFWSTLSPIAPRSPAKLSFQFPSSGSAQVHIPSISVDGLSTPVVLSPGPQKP
Outline: as §1

GABPA = target: T3, GABPA (Homo sapiens, UniProt Q06546 1-454); details: protein: recombinant; tags: N-terminal GST; dsDNA, one strand shown
T3 sequence: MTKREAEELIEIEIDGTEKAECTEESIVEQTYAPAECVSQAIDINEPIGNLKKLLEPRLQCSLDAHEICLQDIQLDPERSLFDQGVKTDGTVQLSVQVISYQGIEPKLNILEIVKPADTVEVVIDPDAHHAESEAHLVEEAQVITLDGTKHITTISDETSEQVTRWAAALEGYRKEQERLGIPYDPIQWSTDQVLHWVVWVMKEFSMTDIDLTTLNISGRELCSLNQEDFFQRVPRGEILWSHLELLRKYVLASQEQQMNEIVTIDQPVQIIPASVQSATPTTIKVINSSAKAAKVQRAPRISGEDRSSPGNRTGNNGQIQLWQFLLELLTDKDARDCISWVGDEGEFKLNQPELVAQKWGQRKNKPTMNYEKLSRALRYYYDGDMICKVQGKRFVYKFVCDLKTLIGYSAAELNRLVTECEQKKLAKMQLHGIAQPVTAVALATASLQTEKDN
Outline: as §1

ERG = target: T4, ERG (Homo sapiens, UniProt P11308 1-479); details: protein: recombinant; tags: N-terminal GST; dsDNA, one strand shown
T4 sequence: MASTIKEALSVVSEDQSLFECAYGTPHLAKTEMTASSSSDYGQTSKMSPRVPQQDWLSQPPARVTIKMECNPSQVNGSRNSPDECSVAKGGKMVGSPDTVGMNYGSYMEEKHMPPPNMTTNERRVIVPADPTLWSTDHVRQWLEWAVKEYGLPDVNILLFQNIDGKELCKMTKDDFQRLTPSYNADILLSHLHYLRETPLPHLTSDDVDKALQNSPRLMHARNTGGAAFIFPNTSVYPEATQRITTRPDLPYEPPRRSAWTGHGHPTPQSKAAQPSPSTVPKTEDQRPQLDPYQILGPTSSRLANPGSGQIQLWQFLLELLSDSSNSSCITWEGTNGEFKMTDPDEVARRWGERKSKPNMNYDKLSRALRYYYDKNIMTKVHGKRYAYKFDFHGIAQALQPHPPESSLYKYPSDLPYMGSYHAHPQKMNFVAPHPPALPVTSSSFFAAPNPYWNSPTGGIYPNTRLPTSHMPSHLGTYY
Outline: as §1

ELF1 = ELF1 (Homo sapiens, UniProt P32519 1-619); details: protein: recombinant; tags: N-terminal GST; dsDNA, one strand shown
Sequence of ELF1 (P32519 whole entry): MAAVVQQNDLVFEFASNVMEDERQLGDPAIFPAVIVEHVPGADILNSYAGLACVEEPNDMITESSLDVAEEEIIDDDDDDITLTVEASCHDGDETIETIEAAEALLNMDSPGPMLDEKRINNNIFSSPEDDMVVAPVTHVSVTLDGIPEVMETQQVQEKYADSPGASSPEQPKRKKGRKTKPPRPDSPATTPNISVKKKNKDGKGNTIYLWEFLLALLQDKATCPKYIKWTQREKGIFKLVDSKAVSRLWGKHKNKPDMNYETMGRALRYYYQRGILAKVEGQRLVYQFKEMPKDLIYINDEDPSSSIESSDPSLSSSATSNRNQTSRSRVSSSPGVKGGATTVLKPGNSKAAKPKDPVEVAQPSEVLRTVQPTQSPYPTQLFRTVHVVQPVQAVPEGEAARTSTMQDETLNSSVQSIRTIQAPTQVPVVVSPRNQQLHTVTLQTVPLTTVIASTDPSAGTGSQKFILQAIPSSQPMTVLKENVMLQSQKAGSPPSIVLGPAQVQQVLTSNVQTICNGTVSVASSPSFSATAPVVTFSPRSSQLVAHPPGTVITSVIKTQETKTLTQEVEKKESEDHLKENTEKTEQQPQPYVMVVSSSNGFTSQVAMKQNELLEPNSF
Outline: as §1

EHF = target: T5, EHF (Homo sapiens, UniProt Q9NZC4 1-300); details: protein: recombinant; tags: N-terminal GST; dsDNA, one strand shown
T5 sequence: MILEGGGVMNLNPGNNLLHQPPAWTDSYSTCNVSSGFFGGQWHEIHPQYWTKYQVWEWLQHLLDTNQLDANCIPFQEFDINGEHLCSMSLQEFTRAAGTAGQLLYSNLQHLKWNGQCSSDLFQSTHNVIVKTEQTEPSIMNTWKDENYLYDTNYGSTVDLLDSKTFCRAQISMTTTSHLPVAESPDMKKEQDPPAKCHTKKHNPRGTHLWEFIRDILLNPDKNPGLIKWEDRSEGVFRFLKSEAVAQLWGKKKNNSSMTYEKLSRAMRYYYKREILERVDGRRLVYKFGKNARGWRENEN
Outline: as §1

SPI1 = SPI1 (Homo sapiens, UniProt P17947 1-270); details: protein: recombinant; tags: N-terminal GST; dsDNA, one strand shown
Outline: as §1

SPIB = SPIB (Homo sapiens, UniProt Q01892 1-262); details: protein: recombinant; tags: N-terminal GST; dsDNA, one strand shown
Sequence of SPIB (Q01892 whole entry): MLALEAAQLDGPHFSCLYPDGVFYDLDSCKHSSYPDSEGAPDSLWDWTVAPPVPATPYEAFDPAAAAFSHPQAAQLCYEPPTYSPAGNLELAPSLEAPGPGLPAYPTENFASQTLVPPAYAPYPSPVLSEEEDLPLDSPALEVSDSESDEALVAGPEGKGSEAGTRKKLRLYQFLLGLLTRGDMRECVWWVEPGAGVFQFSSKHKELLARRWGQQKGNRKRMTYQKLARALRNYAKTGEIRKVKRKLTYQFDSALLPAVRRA
Outline: as §1

ELK3 = target: T6, ELK3 (Homo sapiens, UniProt P41970 1-407); details: protein: recombinant; tags: N-terminal GST; dsDNA, one strand shown
T6 sequence: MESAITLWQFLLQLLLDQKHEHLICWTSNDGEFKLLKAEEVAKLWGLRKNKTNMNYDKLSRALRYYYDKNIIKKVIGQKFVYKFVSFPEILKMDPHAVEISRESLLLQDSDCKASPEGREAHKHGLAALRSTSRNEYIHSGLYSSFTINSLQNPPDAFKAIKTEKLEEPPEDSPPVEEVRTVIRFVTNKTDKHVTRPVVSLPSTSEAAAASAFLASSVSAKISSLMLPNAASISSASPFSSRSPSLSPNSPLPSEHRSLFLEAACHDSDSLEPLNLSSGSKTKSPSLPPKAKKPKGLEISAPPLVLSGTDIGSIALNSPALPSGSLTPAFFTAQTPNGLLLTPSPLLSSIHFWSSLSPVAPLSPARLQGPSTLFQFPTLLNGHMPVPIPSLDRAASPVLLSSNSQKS
Outline: as §1

FEV = target: T7, FEV (Homo sapiens, UniProt Q99581 1-238); details: protein: recombinant; tags: N-terminal GST; dsDNA, one strand shown
T7 sequence: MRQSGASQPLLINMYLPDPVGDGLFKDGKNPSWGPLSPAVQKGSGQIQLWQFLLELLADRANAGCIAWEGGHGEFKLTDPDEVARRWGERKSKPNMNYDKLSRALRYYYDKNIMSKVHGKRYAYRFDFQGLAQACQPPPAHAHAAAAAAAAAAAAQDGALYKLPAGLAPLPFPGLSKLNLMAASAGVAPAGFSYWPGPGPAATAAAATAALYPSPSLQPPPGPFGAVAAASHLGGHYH
Outline: as §1

ETV5 = ETV5 (Homo sapiens, UniProt P41161 1-510); details: protein: recombinant; tags: N-terminal GST; dsDNA, one strand shown
Sequence of ETV5 (P41161 whole entry): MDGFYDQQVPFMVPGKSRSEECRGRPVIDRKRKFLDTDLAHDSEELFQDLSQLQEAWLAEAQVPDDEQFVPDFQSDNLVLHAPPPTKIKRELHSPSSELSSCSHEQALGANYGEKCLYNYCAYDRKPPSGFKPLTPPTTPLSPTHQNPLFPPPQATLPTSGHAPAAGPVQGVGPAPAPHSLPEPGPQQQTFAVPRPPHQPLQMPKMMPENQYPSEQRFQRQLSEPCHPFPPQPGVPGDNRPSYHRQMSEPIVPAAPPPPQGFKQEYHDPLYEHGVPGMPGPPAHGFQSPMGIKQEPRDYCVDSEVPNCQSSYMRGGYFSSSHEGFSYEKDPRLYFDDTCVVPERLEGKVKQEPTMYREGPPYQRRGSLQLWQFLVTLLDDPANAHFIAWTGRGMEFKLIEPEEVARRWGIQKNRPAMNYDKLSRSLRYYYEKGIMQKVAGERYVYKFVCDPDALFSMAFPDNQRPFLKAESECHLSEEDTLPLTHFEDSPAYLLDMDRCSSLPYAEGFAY
Outline: as §1

HSF1 = HSF1 (Homo sapiens, UniProt Q00613 1-529); details: protein: recombinant; tags: N-terminal GST; chain copies: 3; dsDNA, one strand shown
Sequence of HSF1 (Q00613 whole entry): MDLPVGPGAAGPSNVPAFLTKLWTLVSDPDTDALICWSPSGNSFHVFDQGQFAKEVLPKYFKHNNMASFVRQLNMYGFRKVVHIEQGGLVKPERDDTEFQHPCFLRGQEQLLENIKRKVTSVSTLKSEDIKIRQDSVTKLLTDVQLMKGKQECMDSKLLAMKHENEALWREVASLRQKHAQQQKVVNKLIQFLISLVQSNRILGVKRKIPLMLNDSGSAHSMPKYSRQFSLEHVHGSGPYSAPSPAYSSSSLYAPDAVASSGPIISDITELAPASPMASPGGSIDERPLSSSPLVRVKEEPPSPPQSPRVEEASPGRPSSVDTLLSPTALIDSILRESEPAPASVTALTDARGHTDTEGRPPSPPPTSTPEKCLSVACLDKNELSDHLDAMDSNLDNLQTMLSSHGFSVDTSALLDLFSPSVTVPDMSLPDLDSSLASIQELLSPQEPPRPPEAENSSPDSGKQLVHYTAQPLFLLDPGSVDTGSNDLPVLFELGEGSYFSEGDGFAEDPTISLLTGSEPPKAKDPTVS
Outline: as §1

SPIC = target: T8, SPIC (Homo sapiens, UniProt Q8N5J4 1-248); details: protein: recombinant; tags: N-terminal GST; dsDNA, one strand shown
T8 sequence: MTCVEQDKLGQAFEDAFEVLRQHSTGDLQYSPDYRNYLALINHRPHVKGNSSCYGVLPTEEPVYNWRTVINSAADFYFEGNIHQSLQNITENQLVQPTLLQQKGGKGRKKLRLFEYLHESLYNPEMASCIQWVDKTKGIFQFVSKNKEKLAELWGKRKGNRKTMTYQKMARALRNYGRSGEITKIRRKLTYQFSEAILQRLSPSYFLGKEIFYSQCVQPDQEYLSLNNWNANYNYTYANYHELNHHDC
Outline: as §1

ELF4 = ELF4 (Homo sapiens, UniProt Q99607 1-663); details: protein: recombinant; tags: N-terminal GST; dsDNA, one strand shown
Sequence of ELF4 (Q99607 whole entry): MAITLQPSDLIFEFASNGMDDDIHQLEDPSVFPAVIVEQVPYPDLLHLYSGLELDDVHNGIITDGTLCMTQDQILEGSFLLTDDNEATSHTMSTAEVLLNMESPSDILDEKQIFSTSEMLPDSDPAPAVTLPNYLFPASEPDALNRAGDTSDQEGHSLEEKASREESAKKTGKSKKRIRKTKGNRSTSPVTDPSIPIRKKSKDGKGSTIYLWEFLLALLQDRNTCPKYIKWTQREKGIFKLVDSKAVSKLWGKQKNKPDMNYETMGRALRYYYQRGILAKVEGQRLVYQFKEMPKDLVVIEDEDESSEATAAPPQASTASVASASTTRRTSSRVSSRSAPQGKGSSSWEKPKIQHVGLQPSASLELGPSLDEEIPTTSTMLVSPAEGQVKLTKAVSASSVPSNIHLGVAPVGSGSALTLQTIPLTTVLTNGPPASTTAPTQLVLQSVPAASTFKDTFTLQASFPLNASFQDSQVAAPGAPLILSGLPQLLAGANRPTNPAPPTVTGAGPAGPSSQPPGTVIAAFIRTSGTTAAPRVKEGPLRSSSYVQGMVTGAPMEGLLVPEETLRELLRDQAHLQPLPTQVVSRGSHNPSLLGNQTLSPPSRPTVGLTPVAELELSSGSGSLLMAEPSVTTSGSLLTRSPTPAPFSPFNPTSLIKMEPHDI
Outline: as §1

ELK4 = target: T9, ELK4 (Homo sapiens, UniProt P28324-2 1-405); details: protein: recombinant; tags: N-terminal GST; dsDNA, one strand shown
T9 sequence: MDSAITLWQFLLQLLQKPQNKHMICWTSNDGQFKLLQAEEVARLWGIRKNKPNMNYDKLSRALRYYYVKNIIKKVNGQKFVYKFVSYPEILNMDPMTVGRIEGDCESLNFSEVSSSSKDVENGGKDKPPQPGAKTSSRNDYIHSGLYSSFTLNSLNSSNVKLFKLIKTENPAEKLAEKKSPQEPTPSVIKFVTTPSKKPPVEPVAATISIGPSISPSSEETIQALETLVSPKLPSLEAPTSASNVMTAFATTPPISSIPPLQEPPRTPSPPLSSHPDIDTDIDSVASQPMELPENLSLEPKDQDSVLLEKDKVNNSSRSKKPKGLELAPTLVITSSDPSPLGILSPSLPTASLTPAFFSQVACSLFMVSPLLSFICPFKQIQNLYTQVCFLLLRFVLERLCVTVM
Outline: as §1

ETV2 = target: T10, ETV2 (Homo sapiens, UniProt O00321 1-342); details: protein: recombinant; tags: N-terminal GST; dsDNA, one strand shown
T10 sequence: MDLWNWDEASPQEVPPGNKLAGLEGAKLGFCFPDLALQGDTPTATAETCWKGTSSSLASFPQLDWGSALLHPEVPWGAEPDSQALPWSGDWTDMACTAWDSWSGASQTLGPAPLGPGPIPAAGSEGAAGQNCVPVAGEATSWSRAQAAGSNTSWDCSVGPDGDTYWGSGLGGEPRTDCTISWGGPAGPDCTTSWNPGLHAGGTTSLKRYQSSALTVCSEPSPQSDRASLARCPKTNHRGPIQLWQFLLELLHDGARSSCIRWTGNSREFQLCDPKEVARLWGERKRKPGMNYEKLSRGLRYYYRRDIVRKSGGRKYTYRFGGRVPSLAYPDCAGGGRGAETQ
Outline: as §1

ELF3 = target: T11, ELF3 (Homo sapiens, UniProt P78545 1-371); details: protein: recombinant; tags: N-terminal GST; dsDNA, one strand shown
T11 sequence: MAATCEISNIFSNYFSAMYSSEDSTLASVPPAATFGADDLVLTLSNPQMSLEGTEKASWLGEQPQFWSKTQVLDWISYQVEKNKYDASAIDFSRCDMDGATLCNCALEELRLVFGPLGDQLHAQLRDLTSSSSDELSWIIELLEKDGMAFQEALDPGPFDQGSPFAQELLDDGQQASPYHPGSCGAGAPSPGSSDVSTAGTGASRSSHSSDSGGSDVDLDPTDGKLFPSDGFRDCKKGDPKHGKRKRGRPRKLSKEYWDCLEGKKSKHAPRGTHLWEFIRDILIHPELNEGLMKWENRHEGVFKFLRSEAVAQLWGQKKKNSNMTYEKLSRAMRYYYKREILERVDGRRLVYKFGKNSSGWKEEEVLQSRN
Outline: as §1

CRX = CRX (Homo sapiens, UniProt O43186 1-299); details: protein: recombinant; tags: N-terminal GST; dsDNA, one strand shown
Sequence of CRX (O43186 whole entry): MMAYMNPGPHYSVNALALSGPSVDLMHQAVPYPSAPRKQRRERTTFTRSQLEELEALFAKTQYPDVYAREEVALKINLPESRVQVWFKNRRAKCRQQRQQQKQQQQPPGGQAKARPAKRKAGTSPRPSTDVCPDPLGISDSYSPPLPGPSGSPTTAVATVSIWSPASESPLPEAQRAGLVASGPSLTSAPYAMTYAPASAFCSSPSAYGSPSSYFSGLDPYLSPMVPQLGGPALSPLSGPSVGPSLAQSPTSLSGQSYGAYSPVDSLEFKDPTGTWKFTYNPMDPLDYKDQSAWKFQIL
Outline: as §1

ETV1 = ETV1 (Homo sapiens, UniProt P50549 1-477); details: protein: recombinant; tags: N-terminal GST; dsDNA, one strand shown
Sequence of ETV1 (P50549 whole entry): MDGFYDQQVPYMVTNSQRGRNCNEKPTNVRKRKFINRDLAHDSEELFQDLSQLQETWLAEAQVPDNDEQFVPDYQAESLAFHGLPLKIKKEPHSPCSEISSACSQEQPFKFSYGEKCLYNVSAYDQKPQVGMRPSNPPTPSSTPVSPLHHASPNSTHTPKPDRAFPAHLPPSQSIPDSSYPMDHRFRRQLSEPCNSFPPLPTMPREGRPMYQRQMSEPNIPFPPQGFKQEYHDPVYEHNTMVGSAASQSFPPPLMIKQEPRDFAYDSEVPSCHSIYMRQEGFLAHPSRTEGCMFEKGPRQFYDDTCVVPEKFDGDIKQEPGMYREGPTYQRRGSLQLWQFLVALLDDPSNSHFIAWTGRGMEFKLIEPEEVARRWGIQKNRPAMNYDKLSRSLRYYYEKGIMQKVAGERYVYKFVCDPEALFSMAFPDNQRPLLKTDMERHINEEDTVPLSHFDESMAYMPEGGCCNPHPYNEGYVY
Outline: as §1

TTGTAT was tested, and the binding signal (FLI1) was 1.52 fold enrichment (6-mer frequency, TF over GST control), the binding signal (ELK1) was 1.33 fold enrichment (6-mer frequency, TF over GST control) and the binding signal (GABPA) was 1.29 fold enrichment (6-mer frequency, TF over GST control). For the same sequence, the binding signal (ERG) was 1.31 fold enrichment (6-mer frequency, TF over GST control), the binding signal (ELF1) was 1.32 fold enrichment (6-mer frequency, TF over GST control) and the binding signal (EHF) was 1.37 fold enrichment (6-mer frequency, TF over GST control). For the same sequence, the binding signal (SPI1) was 1.11 fold enrichment (6-mer frequency, TF over GST control), the binding signal (SPIB) was 1.38 fold enrichment (6-mer frequency, TF over GST control) and the binding signal (ELK3) was 1.4 fold enrichment (6-mer frequency, TF over GST control). The binding signal (FEV) was 1.26 fold enrichment (6-mer frequency, TF over GST control), the binding signal (ETV5) was 1.26 fold enrichment (6-mer frequency, TF over GST control) and the binding signal (HSF1) was 1.21 fold enrichment (6-mer frequency, TF over GST control). The binding signal (SPIC) was 1.28 fold enrichment (6-mer frequency, TF over GST control), the binding signal (ELF4) was 1.35 fold enrichment (6-mer frequency, TF over GST control) and the binding signal (ELK4) was 1.43 fold enrichment (6-mer frequency, TF over GST control). The binding signal (ETV2) was 1.4 fold enrichment (6-mer frequency, TF over GST control), the binding signal (ELF3) was 1.34 fold enrichment (6-mer frequency, TF over GST control) and the binding signal (CRX) was 1.42 fold enrichment (6-mer frequency, TF over GST control). The binding signal (ETV1) was 1.3 fold enrichment (6-mer frequency, TF over GST control).
